Most compounds without a hit are left out; they make up all but 2.3% or so of the library.
AmpC detergent: qHTS Inhibitors of AmpC Beta-Lactamase (assay with detergent) | Potency, µM (series often up to 114 µM), for inactives: at the top dose activity change, negative = inhibition, hits mostly inhibitors | P00811 | AmpC hydrolysis of nitrocefin, absorbance 480 nm, 0.01% Triton | hit rate 0.041% among 370,000;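 further: 0% = no-compound wells and -100% = no-enzyme wells; nearly all actives have a fitted effect of over 25% in size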
Target sequence (P00811 whole entry, looked up): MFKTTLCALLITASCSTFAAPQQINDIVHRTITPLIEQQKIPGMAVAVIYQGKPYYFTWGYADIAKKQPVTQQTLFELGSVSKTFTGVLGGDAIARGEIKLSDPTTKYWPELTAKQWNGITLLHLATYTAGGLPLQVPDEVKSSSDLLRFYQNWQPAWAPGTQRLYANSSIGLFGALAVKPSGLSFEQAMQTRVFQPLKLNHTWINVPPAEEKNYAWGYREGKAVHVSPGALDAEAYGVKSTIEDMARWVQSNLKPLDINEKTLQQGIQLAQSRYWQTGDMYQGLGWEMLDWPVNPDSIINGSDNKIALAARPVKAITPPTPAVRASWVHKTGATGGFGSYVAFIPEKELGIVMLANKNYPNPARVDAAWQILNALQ
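AmpC (5.3 nM in the dispensed reagent) in 20 mM phosphate pH 7.0 with 0.01% (detergent screen) or 0.0001% Triton X-100 was preincubated with compounds for 15 min at room temperature. Nitrocefin was then added from an 800 uM solution, and hydrolysis was followed at 480 nm.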
AmpC inh no detg: qHTS Inhibitors of AmpC Beta-Lactamase (assay without detergent); Potency, µM (top dose mostly 57.1 µM), for the others: at the highest dose activity change, negative = inhibition, actives largely listed as inhibitors; AmpC nitrocefin hydrolysis, absorbance 480 nm, 0.0001% Triton; P00811; hit rate 0.52% among 330,000;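 further: plate controls were no compound for no effect and no enzyme for full effect; nearly all actives have a fitted effect of over 20% in size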
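20 mM phosphate pH 7.0 + 0.01% (detergent screen) or 0.0001% Triton X-100; 5.3 nM AmpC reagent; cpd preinc 15 min RT; nitrocefin (800 uM stock) to start; A480 q20 s × 4 min; Activity was normalised to no-enzyme and no-compound control wells.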
Lassa entry inh: qHTS for Inhibitors of binding or entry into cells for Lassa Virus. Potency, µM (highest dose often 37.9 µM), inactives show top-dose activity change, negative = inhibition, hits mostly inhibitors. Lassa virus pseudotype entry inhibition, cell reporter. hit rate 1.2% among 300,000. AID 540256, 2011; calls by dose curve; tested in HEK293 cells; further: nearly all actives have a fitted effect of over 50% in size
AMA1 RON2 block: qHTS for Inhibitors of AMA1-RON; Towards Development of Antimalarial Drug Lead: Primary Screen; AlphaScreen AMA1-biotinylated RON2 peptide binding; Potency, µM (titrated, usually from 58.2 µM), inactives show top-dose activity change, negative = inhibition, hits mostly inhibitors; hit rate 0.2% among 360,000;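 further: 0% = vehicle wells and -100% = peptide control; nearly all actives have a fitted effect of over 45% in size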
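AMA1 (3D7) with his tag at 25 nM final met compounds first, then biotinylated RON2 peptide at 25 nM; detection used donor plus acceptor beads, 10 µg/mL apiece, read by AlphaScreen after 30 min at room temperature.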
MARV entry inh: qHTS for inhibitors of binding or entry into cells for Marburg Virus; Potency, µM (highest dose often 37.8 µM), for the others: at the top dose activity change, negative = inhibition, most hits filed as inhibitors; Marburg virus pseudotyped entry inhibition, cell reporter; hit rate 1.8% among 300,000; calls by dose curve; tested in HEK293 cells
Numbers without * were called inactive; ? = inconclusive; . = not tested or not shown; [ ] = dose if it differs, or a comment. Unless noted, the call rests on the fitted dose curve; in most records, active means well fitted curve in the direction sought with a large enough effect; inconclusive means small, poorly fitted or top-dose-only effect, or another doubt; inactive means no such curve, though single readings can be large; an effect the other way counts as inactive or inconclusive. Unless noted, on the % scale 0 is the no-effect control and ±100 the full control effect; potency means the concentration at half of the fitted maximal effect.

SMILES | AmpC detergent | AmpC inh no detg | Lassa entry inh | AMA1 RON2 block | MARV entry inh
CCCSc1nsc(NC(=O)CC)n1 | -11% | -8% | ? | 5% | 13µM*
C=CCOC(=O)C1=C(C)NC(SCC(=O)Nc2ccc(C)c(Cl)c2)=C(C#N)[C@@H]1c1ccco1 | . | . | . | . | 10µM*
Cc1coc2c1C(=O)C(=O)c1c-2ccc2c1CCCC2(C)C | -1% | 10µM* | . | ? | .
CC(C)c1oc(=O)cc2c1[C@@H](O)[C@H]1OC(=O)[C@@]3(C)CC[C@@H](O)[C@@]2(C)C13 (some centres not stated) | -2% | -8% | ? | 6% | ?
O=C(/C=C/c1ccc(Cl)cc1)NCc1cccs1 | -6% | -16% | 5.8µM* | -8%[11.6 µM] | -3%
C[C@H]1O[C@@H](O[C@H]2[C@@H](O)C[C@H](O[C@H]3[C@@H](O)C[C@H](O[C@H]4CC[C@@]5(C)[C@H](CC[C@@H]6[C@@H]5C[C@@H](O)[C@]5(C)[C@@H](C7=CC(=O)OC7)CC[C@]65O)C4)O[C@@H]3C)O[C@@H]2C)C[C@H](O)[C@@H]1O | -5% | 297% | 0.15µM* | -2% | 0.13µM*
CC(C)Oc1ccc(C(=O)N(Cc2ccc(N(C)C)cc2)Cc2ccco2)cc1 | 18% | . | ? | . | -24%[46.1 µM]
Cc1cccc(NC(=S)NC2CC3CCCC(C2)N3Cc2cccs2)c1 (configuration not stated) | ? | -4% | ? | -15% | 1.6µM*
O=C(O)c1cccc(NC(=O)c2cccc(NC(=O)C3CCCO3)c2)c1 (configuration not stated) | ? | -11% | -26% | 0% | -21%
CCOC(=O)c1c(NC(=O)CSc2nnc(-c3c[nH]c4ccccc34)n2C)sc2c1CCCC2 | -4% | 3.5µM* | -2% | -5% | ?
CCc1ccccc1NC(=O)c1noc2c1CC(C(C)(C)C)CC2 (configuration not stated) | 24% | . | -7%[46.1 µM] | . | -12%[46.1 µM]
O=C(c1cc([N+](=O)[O-])ccc1N1CCCCC1)N1CCc2ccccc21 | -10% | -40% | ? | -2% | 4.5µM*
Cc1ccc(S(=O)(=O)N[C@@H](Cc2ccccc2)C(=O)CCl)cc1 | -9% | -25% | 4.6µM* | ? | 10µM*
O=C(O)c1c2c(nc3ccc(S(=O)(=O)N4CCC(C(=O)NC5CCCC5)CC4)cc13)CCCCC2 | -14% | 25µM* | . | 4% | -3%
COc1cc(CN(C(=O)COc2ccccc2Cl)c2ccccn2)cc(OC)c1OC | 15% | . | 1%[46.1 µM] | . | 4%[46.1 µM]
CCN1C(=O)[C@@H]2[C@H]3[C@H](O)[C@H](O)CC(=NOC[C@@H](O)COCc4ccco4)[C@@H]3CC[C@H]2C1=O | . | . | . | . | -22%[14.2 µM]
Cc1ccc(C(=O)N/N=C/c2cccc(OC(=O)/C=C/c3ccco3)c2)cn1 | 6% | -6% | -10% | 7% | 11%[46.1 µM]
COc1ccc2c(c1)[C@@]1(OCCC=C[C@@H]1C)C(=O)N2Cc1ccc(Br)cc1 | . | . | . | . | 5%[14.2 µM]
CCN(CCCn1c(SCC#N)nc2ccccc2c1=O)c1ccccc1 | ? | -36% | ? | ? | 9.2µM*
O=Cc1cn(-c2ccccc2)nc1-c1ccccc1 | ? | -15% | . | 16% | .
Cc1oc2ccc(O)c(CN(C)C)c2c1C(=O)c1ccccc1 | -3% | -23% | ? | -4% | 11µM*
Cc1ccc(-c2c(C)n3c4c(=O)n(C)c(=O)n(C)c4nc3n2CCCO)cc1 | 2% | . | 8.9µM* | . | ?
COC(=O)CC=C[C@@H](C)[C@@H](C=NOC[C@@H](O)[C@H]1O[C@@H]2OC(C)(C)O[C@H]2[C@@H]1O)OC | . | . | ? | . | 22%[14.2 µM]
CCOc1ccc2nc(SCC(=O)NC3CCCCC3)[nH]c2c1 | 0% | -17% | 1%[46.1 µM] | -1% | 10µM*
O=S(=O)(CS(=O)(=O)c1ccccc1)c1ccccc1 | . | . | 11%[46.1 µM] | -8% | -19%[46.1 µM]
SMILES | AmpC detergent | AmpC inh no detg | Lassa entry inh | AMA1 RON2 block | MARV entry inh
Cc1cc(F)ccc1O[C@H]1C=C[C@@H](c2ccc3c(c2)OCO3)O[C@@H]1CO | . | . | . | . | 14%[14.2 µM]
C[C@H](c1ccccc1)N1C[C@@H](COCc2ccccc2)Oc2cccc(Oc3ccc(F)cc3)c2S1(=O)=O | . | . | 3.5µM* | . | .
Cc1ccccc1NC(=O)CSc1nc2nccnc2c(=O)n1CCc1c[nH]c2ccccc12 | 0% | . | -1%[46.1 µM] | . | .
Cc1ccc2cc(C3CC(c4ccco4)=NN3S(=O)(=O)c3ccccc3)c(Cl)nc2c1 (configuration not stated) | ? | 1% | 16µM* | -4% | 2.6µM*
O=C(/C=C/c1ccncc1)c1ccc2c(c1)OCCO2 | 2% | 4% | ? | -2% | 14µM*
COC(=O)C1=C(C)N(Cc2ccccc2)C(=NCCc2ccccn2)NC1c1cccc(F)c1 (configuration not stated) | . | . | . | . | -21%[14.2 µM]
c1ccc(CC2CCN(C3=Nc4cccc5cccc3c45)CC2)cc1 | -15% | -18% | -10% | ? | 16µM*
CCOC(=O)N1CCN(C(=O)CS(=O)(=O)c2cn(Cc3ccc(Cl)cc3)c3ccccc23)CC1 | ? | ? | . | 6% | .
O=C1NC(=S)N(c2ccc(F)cc2)C(=O)/C1=C/c1ccco1 | 50µM* | 18µM* | . | . | .
O=[N+]([O-])c1cc(C=NN2CCCCCC2)ccc1Cl | . | . | 14% | 14µM* | ?
O=C(CSc1nnc(SCc2cccc3ccccc23)s1)c1ccc2c(c1)OCO2 | -9% | 25µM* | 15% | 41% | 5%
COc1ccc(C(C#N)=C2C=CC(=NO)C=C2)cc1 | 1% | -28% | ? | 16µM* | ?
CC(C)=CCc1cc(-c2oc3cc(O)cc(O)c3c(=O)c2O)ccc1O | . | . | . | 44% | .
O=C(c1noc2c1CCCCC2)N1CCN(c2cccc(C(F)(F)F)c2)CC1 | -8% | . | -11%[46.1 µM] | . | .
COc1ccc(S(=O)(=O)N2CCCCCC2)cc1C(=O)N(C)CCOc1ccc(Cl)cc1 | -7% | 171% | 18µM* | -2% | ?
COc1cc2cc(CNc3ccccc3)c(=O)n(CC(=O)Nc3ccccc3)c2cc1OC | -1% | . | 14%[46.1 µM] | . | .
CC(C)c1ccc(Nc2ncnc3c2c(-c2ccccc2)cn3-c2ccccc2)cc1 | 3% | . | 25%[46.1 µM] | . | .
CC(=O)N1CCN=C1SCc1ccccc1Cl | ? | 0% | . | 18% | .
C=CCN(c1ccccc1)S(=O)(=O)c1cccc(C(=O)Nc2nc3ccccc3[nH]2)c1 | -12% | 10µM* | -25% | 14% | ?
CCc1ccc2occ(CC(=O)Nc3ccc(OC)c(Cl)c3)c2c1 | -8% | . | 9%[46.1 µM] | . | ?
C=CCn1c(SCc2c(C)noc2C)nc2sc3c(c2c1=O)CCCC3 | -10% | -21% | ? | 4% | 21µM*
CC(C)OC(=O)c1cc(NC(=S)Nc2ccc([N+](=O)[O-])cc2)cc(C(=O)OC(C)C)c1 | -6% | -13% | ? | 10% | 14µM*
